Screening results deposited in PubChem BioAssay by National Center for Advancing Translational Sciences (NCATS).
B2AR arrestin: qHTS assay of beta-arrestin-biased ligands of beta2-adrenergic receptor; Beta-2 adrenergic receptor (Homo sapiens), P07550; beta-arrestin recruitment to beta2AR, cell-based reporter; Potency, µM (highest dose often 46.1 µM), for the others: at the top dose activation, most hits filed as activators; 330,000 compounds, 0.02% hits; AID 492947, 2010;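 further: potency means the concentration at half of the fitted maximal effect; 0% = DMSO controls and full agonism = EC100 isoproterenol or metaproterenol; nearly all actives have a fitted effect of over 65% in size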
Target sequence (P07550 whole entry, looked up): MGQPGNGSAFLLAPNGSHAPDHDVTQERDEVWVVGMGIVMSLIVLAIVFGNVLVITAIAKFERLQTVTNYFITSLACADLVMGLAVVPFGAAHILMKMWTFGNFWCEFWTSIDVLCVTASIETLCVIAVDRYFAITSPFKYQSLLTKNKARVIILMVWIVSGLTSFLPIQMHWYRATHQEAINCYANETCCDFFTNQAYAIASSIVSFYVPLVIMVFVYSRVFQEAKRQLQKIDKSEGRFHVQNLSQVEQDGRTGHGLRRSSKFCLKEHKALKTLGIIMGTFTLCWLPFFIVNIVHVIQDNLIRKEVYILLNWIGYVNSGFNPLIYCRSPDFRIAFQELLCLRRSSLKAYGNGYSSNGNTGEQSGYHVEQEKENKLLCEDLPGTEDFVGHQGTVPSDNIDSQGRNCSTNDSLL
BCR signal inh: qHTS Assay to Find Inhibitors of Chronic Active B-Cell Receptor Signaling | 340,000 compounds, 0.05% hits | Potency, µM (titrated, usually from 46.1 µM), for inactives: at the top dose activity change, negative = inhibition, most hits filed as inhibitors | ABC-DLBCL IkBa-CBG/CBR reporter, luminescence ratio, 4 h; active means well fitted inhibition curve with a large enough effect in the signal ratio, with a control signal flat, not every such curve was filed as active; inconclusive means small, poorly fitted or top-dose-only effect, or effect the other way, or a change in a side signal; the % refers to the signal ratio;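 further: potency means the concentration at half of the fitted maximal effect; plate controls were basal doxycycline-induced cells for no effect and cells given 10 µM MG132 for full effect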
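Compounds up to 46 uM were incubated four hours with TMD8 cells whose green CBG68 luciferase is fused to IkappaBalpha; red CBR luminescence normalised the signal, and concentration-effect curves were fitted to fusion, red and ratio data.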
RXFP1 antagonist: qHTS Assay for Antagonists of the Relaxin Receptor RXFP1; HEK293-RXFP1, relaxin-stimulated cAMP HTRF, 30 min; active compounds read low; 350,000 compounds, 0.59% hits; activity change, negative = inhibition, % at 57.5 µM; Relaxin receptor 1 (Homo sapiens), Q9HBX9;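 active means activity change of -60% or lower, but not beyond a set lower limit; inconclusive means change between -60% and -40%, or beyond the set limit; inactive means change above -40%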
RXFP1 ag: qHTS Assay for Agonists of the Relaxin Receptor RXFP1 | 370,000 compounds, 0.3% hits | Relaxin receptor 1 (Homo sapiens), Q9HBX9 | AID 2676, 2010 | HEK293T-RXFP1 cAMP TR-FRET, 30 min; response scale: percent of porcine relaxin response, buffer zero | Potency, µM (doses to about 57.5 µM), without a hit: at the top dose activation, actives largely listed as activators; further: potency means the concentration at half of the fitted maximal effect; nearly all actives have a fitted effect of over 60% in size
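HEK293T cells stably expressing RXFP1 were pretreated with the PDE4 inhibitor Ro 20174, exposed to compounds for 30 min at 37C, lysed, and cAMP was read by TR-FRET. Data normalized to buffer (basal) and 29 nM porcine relaxin (100%).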
Active calls of the source: *. Hits are enriched below; roughly 0.59% of the tested compounds scored in any of these assays. Unless noted, the call rests on the fitted dose curve; in most records, active means well fitted activation curve with a large enough effect; inconclusive means small, poorly fitted or top-dose-only effect; inactive means flat fitted curve, though single readings scatter. Unless noted, on the % scale 0 is the no-effect control and ±100 the full control effect.

For CCc1cc2cc3c(cc2nc1SCC(=O)Nc1cc(C)on1)OCO3 the results were B2AR arrestin 0%, BCR signal inh 5%, RXFP1 antagonist -1 and RXFP1 ag 28µM*.
Cc1cc(C=O)c(C)n1-c1ccc(NC2CCCC2)c([N+](=O)[O-])c1 was read as B2AR arrestin 0%, BCR signal inh inconclusive, RXFP1 antagonist -65* and RXFP1 ag 0%.
Screening O=C(c1ccc2c(=O)n(C3CCCC3)c(=S)[nH]c2c1)N1CCCCCC1 returned B2AR arrestin 0%, BCR signal inh inconclusive, RXFP1 antagonist -63* and RXFP1 ag -1%.
`Cc1ccc(-c2nc(N)sc2-c2ccccc2)cc1C` gave B2AR arrestin 0%, BCR signal inh -7%, RXFP1 antagonist -84* and RXFP1 ag 2%.
COc1cc(-c2cc(OC)c3c(C)oc(C)c3c(=O)c2)ccc1OC(=O)c1ccccc1C was read as RXFP1 antagonist -65* and RXFP1 ag -3%.
Screening Cc1ccc(CCNC(=O)c2ccc(CS(=O)(=O)Cc3ccccc3F)o2)cc1 returned B2AR arrestin 0%, BCR signal inh -8%, RXFP1 antagonist 9 and RXFP1 ag 0%.
`O=c1c2sccc2nc(SCc2cc(=O)n3cc(Br)ccc3n2)n1Cc1ccccn1` gave B2AR arrestin 0%, BCR signal inh -30%, RXFP1 antagonist 12 and RXFP1 ag 25µM*.
Screening O=C1Nc2ccc(Br)cc2/C1=C/C(=O)c1ccc2c(c1)OCO2 returned B2AR arrestin -1%, BCR signal inh inconclusive, RXFP1 antagonist -84* and RXFP1 ag 4%.
Screening Cc1ccc(NC(=O)CN2C(=O)CSc3ccc(S(=O)(=O)N(C)C)cc32)c(C)c1 returned RXFP1 ag 0%.
Screening COc1ccc(C(=O)Nc2nc3ccccc3[nH]2)cc1 returned B2AR arrestin 0%, BCR signal inh inconclusive, RXFP1 antagonist -78* and RXFP1 ag 0%.
`CCCN(CCC)CCCNC(=O)c1cc2c(=O)n(C)c3ccccc3c2s1` gave RXFP1 antagonist -7 and RXFP1 ag 7%.
For COC(=O)c1cc(C)nc2c1c(=O)nc(SCc1c(C)cc(C)cc1C)n2C1CC1 the results were RXFP1 antagonist -18 and RXFP1 ag 3%.
For Cc1ccc(C)c(NS(=O)(=O)c2ccc3c(c2)CCCN3C(=O)C2CCC2)c1 the results were RXFP1 antagonist -63* and RXFP1 ag 0%.
For COc1ccc(C2=NC(C)(C)Cc3cc(OC)c(OC)cc32)cc1OC the results were B2AR arrestin 0%, BCR signal inh inconclusive, RXFP1 antagonist -1 and RXFP1 ag 1%.
`C=CCc1cc(Cl)ccc1OCCCNC(C)CC` (stereo not given) gave B2AR arrestin -1%, BCR signal inh -19%, RXFP1 antagonist -63* and RXFP1 ag -1%.
CCOC(=O)N1CCN(C(=O)CSc2ccc3nnc(-c4cccnc4)n3n2)CC1 was read as B2AR arrestin 0%, BCR signal inh -1%, RXFP1 antagonist -1 and RXFP1 ag 14µM*.
For Cc1cc(OC(C)C(=O)N(Cc2ccc(N(C)C)cc2)Cc2ccco2)ccc1Cl (stereo not given) the results were RXFP1 antagonist -15 and RXFP1 ag -3%.
`c1ccc(SSc2ccccn2)nc1` gave RXFP1 antagonist -66*.
Cc1ccc(N(Cc2cccs2)C(=O)c2ccccc2)cc1 was read as RXFP1 ag -1%.
Screening O=C1CSc2ccc(S(=O)(=O)N3CCN(c4ccccc4)CC3)cc2N1 returned B2AR arrestin 0%, BCR signal inh inconclusive, RXFP1 antagonist 6 and RXFP1 ag 1%.
`O=[N+]([O-])c1cc(F)c2cccnc2c1O` gave B2AR arrestin -1%, BCR signal inh 16µM*, RXFP1 antagonist 6 and RXFP1 ag -2%.
Cc1ccc(NC(=O)c2nc(S(=O)(=O)Cc3ccccc3C)ncc2Cl)cc1C was read as B2AR arrestin 0%, BCR signal inh inconclusive, RXFP1 antagonist -74* and RXFP1 ag 0%.
Screening COc1ccccc1NC(=O)N1CCC(c2nc3cc(C)c(C)cc3[nH]2)CC1 returned B2AR arrestin 0%, BCR signal inh 18µM*, RXFP1 antagonist -9 and RXFP1 ag 0%.
`COc1ccc(C(=O)/C=C2\C(=O)Nc3ccc(Br)cc32)cc1` gave RXFP1 antagonist -75*.
Screening CCc1ccc(Sc2cc(C(=O)NCCCN3CCC(C)CC3)c3ccccc3n2)cc1 returned BCR signal inh -8% and RXFP1 ag 9%.
For CCOC(=O)C1(Cc2cccc(OC)c2)CCN(Cc2cccc3c2OCO3)CC1 the results were B2AR arrestin 0%, BCR signal inh -10%, RXFP1 antagonist -95* and RXFP1 ag 1%.
`CCOc1ccc(NC(=O)N2CCN(S(=O)(=O)c3ccc4c(ccn4C)c3)CC2)cc1` gave RXFP1 ag 1%.
Oc1ccc(/C=N/Nc2nc(-c3ccc(Cl)cc3)cc(C(F)(F)F)n2)cc1 was read as B2AR arrestin 0%, BCR signal inh inconclusive, RXFP1 antagonist -61* and RXFP1 ag 1%.
For Cc1ccc(C)c2nc(SCC(=O)NCc3cccs3)c(C#N)cc12 the results were B2AR arrestin -1%, BCR signal inh 3%, RXFP1 antagonist -4 and RXFP1 ag inconclusive.
CCCOc1ccc(NC(=O)CC2C(=O)N(c3ccc(Cl)cc3)C(=O)N2CCc2ccncc2)cc1 (stereo not given) was read as RXFP1 antagonist -8 and RXFP1 ag 2%.
`CCc1ccc2oc(C(=O)NCc3ccc(S(N)(=O)=O)cc3)c(C)c2c1` gave B2AR arrestin 0%, BCR signal inh -3%, RXFP1 antagonist -120* and RXFP1 ag 17%.
CCC(C(=O)NCCCc1ccccc1)n1nc(C)c2c(C)n(-c3ccccc3)nc2c1=O (stereo not given) was read as B2AR arrestin -1%, BCR signal inh -5%, RXFP1 antagonist -62* and RXFP1 ag 0%.
`Cc1ccc(NC(=O)Cn2c(=O)nc(-c3ccccc3F)c3cc(Cl)ccc32)c(Br)c1` gave RXFP1 ag 4%.
For CCOc1ccc2nc(N(CCCN(C)C)C(=O)c3ccc4c(c3)CCCC4)sc2c1 the results were B2AR arrestin -1%, BCR signal inh -3%, RXFP1 antagonist -24 and RXFP1 ag 1%.
CN(C)S(=O)(=O)c1cccc(NC(=S)N/N=C/c2cccc(O)c2)c1 was read as B2AR arrestin 0%, BCR signal inh inconclusive, RXFP1 antagonist -18 and RXFP1 ag 1%.
For Clc1ccc(OCCCNCc2ccccc2)c(Br)c1 the results were B2AR arrestin 0%, BCR signal inh 2%, RXFP1 antagonist -77* and RXFP1 ag -2%.
